# Screening results as filed in PubChem BioAssay.
# Only some compounds are listed: those with a hit (about 2.1% of all), similar ones and a draw of the others.
# PTAP TSG101 blk: blocks PTAP/TSG101 interaction to inhibit HIV-1 budding; Q99816; Fluorescence polarization, FITC-PTAP peptide / Tsg101 binding; Potency, µM (doses to about 115 µM), inactives show at the highest dose activity change, negative = inhibition, hits mostly inhibitors; 340,000 tested, under 10 active; AID 493005; active = well fitted inhibition curve with a large enough effect in the main read-out, with a control signal flat, not every such curve was filed as active; inconclusive = small, poorly fitted or top-dose-only effect, or effect the other way, or a change in a side signal; inactive = no such curve, though single readings can be large or run the other way; also: % of control where 0% means no effect
# Target sequence (Q99816 whole entry, looked up): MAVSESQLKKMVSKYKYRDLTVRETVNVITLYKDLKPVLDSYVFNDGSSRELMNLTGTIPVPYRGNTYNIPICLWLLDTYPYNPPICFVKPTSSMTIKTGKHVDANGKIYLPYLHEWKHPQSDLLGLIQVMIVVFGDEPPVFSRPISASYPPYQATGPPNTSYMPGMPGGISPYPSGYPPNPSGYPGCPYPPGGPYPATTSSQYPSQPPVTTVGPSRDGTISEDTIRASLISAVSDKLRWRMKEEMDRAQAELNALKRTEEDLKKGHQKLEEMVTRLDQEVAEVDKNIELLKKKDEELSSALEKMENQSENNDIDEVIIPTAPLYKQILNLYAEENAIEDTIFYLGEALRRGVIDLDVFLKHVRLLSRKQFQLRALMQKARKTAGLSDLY
#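 Steps: Tsg101 binding domain dispensed (10 uM final), compounds pinned in DMSO, FITC-labeled PTAP-motif peptide added (50 nM final); after 20 min binding at room temperature, polarization measured.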
# FUS suppressor: suppressors of FUS proteinopathy in yeast. S. cerevisiae FUS-expressing, growth rescue, OD600, 24 h. Potency, µM (titrated, usually from 76.6 µM), most hits filed as activators. 390,000 tested, 0.24% active. AID 1347120;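 also: plate controls were DMSO vehicle for no effect and reference control for full effect; nearly all actives have a fitted effect of over 55% in size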
#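 S. cerevisiae expressing FUS from galactose induction served as the toxicity model. Growth after 24hr at 30C, read as absorbance at 600 nm, indicates suppression of toxicity; compounds dosed at several concentrations.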
# TDP-43 yeast inh: rescues yeast growth from TDP-43 toxicity | TDP-43 expressing yeast growth rescue, BacTiter-Glo, 24 h | Potency, µM (titrated, usually from 46.1 µM), inactives show at the top dose growth rescue (activation), most hits filed as activators | 410,000 tested, 1.8% active; also: % of control where 0% means no effect; nearly all actives have a fitted effect of over 50% in size
#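 Yeast expressing TDP-43 (pregrown in raffinose, seeded at OD600=0.02 in galactose medium) exposed to compounds 24 hr at 30 deg C. Growth read by BacTiter-Glo luminescence; rescue of toxicity appears as increased signal.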
# aSyn yeast inh: rescues yeast growth from alpha-synuclein toxicity. Yeast expressing alpha-synuclein, growth rescue, BacTiter-Glo, 24 h. Potency, µM (doses to about 46.1 µM), inactives show top-dose growth rescue (activation), usual class: activators. 370,000 tested, 0.14% active. AID 652106; also: % of control where 0% means no effect; nearly all actives have a fitted effect of over 65% in size
#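 Readout is rescue of growth in alpha-synuclein-expressing yeast, so inhibitors of toxicity appear as activators. Growth after 24 hr at 30 deg C in galactose medium is quantified by luminescence.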
# Abeta yeast res: compounds reversing amyloid beta toxicity in yeast. 410,000 tested, 0.063% active. yeast expressing A-beta42, growth rescue, OD600, 48 h; response scale: 0% DMSO, 100% iron-clioquinol control. Potency, µM (titrated, usually from 46.1 µM), actives largely listed as activators. AID 1347071; also: nearly all actives have a fitted effect of over 55% in size
#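 Yeast A-beta toxicity model in growth medium with pinned compounds, 48 h at 30 C; growth read as absorbance at 600 nm. Normalized to FeCl3/clioquinol equimolar mix (positive) and DMSO (negative).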
# Starred values were filed as active, the others as inactive; i = inactive; ? = inconclusive; nt = no result shown; [ ] = another dose, or the depositor's remark. Unless noted, calls follow the shape of the dose curve; as a rule, active = well fitted curve in the direction sought with a large enough effect; inconclusive = small, poorly fitted or top-dose-only effect, or another doubt; inactive = no such curve, though single readings can be large; an effect the other way counts as inactive or inconclusive. Potency is read from the fitted curve at half-maximal effect.
SMILES,PTAP TSG101 blk,FUS suppressor,TDP-43 yeast inh,aSyn yeast inh,Abeta yeast res
O=C(O)c1ccc(SCc2ccccc2)nc1,-3.7%,i,12.6µM*,7.1%,i
Cc1ccc(C2=NS(=O)(=O)N(C)C(C(=O)Nc3ccc(F)cc3F)=C2)cc1,-3.8%,i,5.7%,6.3%,i
CCc1nnc(NC(=O)c2ccc(S(=O)(=O)N(CC)Cc3ccccc3)cc2)o1,-2.7%,i,22.4µM*,12.6µM*,?
COc1cccc(OC)c1C1=CC(=O)C[C@H](c2ccc3c(c2)OCO3)C1,-4.2%,i,?,-5.8%,i
CC(C)OC(=O)CC(=O)c1sc2nc3c(cc2c1N)CN(C)CC3,-20.0%,12.6µM*,7.7%,-2.0%,i
O=C(NCCc1csc2nc(-c3cccc(F)c3)nn12)c1ccc(Br)o1,nt,i,35.5µM*,nt,i
COc1ccc(C(=O)/C=C/C(=O)N(CC(=O)NC2CCCCC2)Cc2cccs2)c(O)c1,-6.0%,?,20µM*,1.6%,i
C=CCC[C@@H](Cc1ccc(F)cc1)C(=O)OC[C@H](Cc1c[nH]c2ccccc12)NC(=O)[C@H](CC=C)CC(=O)N(CCO)Cc1ccccc1,-4.3%,?,13.3%,-4.8%,i
Cc1ccc(/C=N\NC(=O)COc2ccc(C)cc2[N+](=O)[O-])cc1,2.5%,i,-18.2%[0.397 µM],10.8%,i
O=C(c1ccc(CS(=O)c2ccccc2Cl)o1)N1CCN(c2cccc(C(F)(F)F)c2)CC1 (configuration not stated),nt,?,17.8µM*,nt,i
CC1CCN(S(=O)(=O)c2ccc3[nH]ccc3c2)CC1,nt,i,?,nt,i
COc1cccc(NC=C2C(=O)OC(C)(C)OC2=O)c1,-2.7%,i,?,0.7%,i
Cc1nc([N+](=O)[O-])c(Br)n1CC(=O)c1ccc(Cl)cc1,-5.8%,i,12.6µM*,0.5%,i
COC(=O)[C@]12CCCCC=C1N(Cc1ccc(Cl)cc1Cl)C(=O)[C@H](CC(=O)N1CCCCC1)C2,nt,?,?,11.1%,i
Cc1cc(=O)[nH]c(N2CCCNCC2)n1,-1.2%,i,-0.4%,-4.0%,i
COc1ccc(Cc2nc3c4cnn(-c5ccccc5F)c4ncn3n2)cc1,nt,i,?,nt,i
COCCN(CC(=O)NC1CCCCC1)C(=O)/C=C/C(=O)c1ccc(OC)cc1O,-1.9%,i,14.1µM*,11.0%,i
O=C(Nc1ccccc1)OCC1COC(c2ccccc2)(c2ccccc2)O1 (configuration not stated),-3.6%,nt,20µM*,11.5%,i
CCC(Cn1nnc2ccccc2c1=O)NC(=O)Nc1ccccc1Cl (configuration not stated),nt,i,6.2%,nt,i
CCN(CC)c1nc2c(S(=O)(=O)c3ccccc3)nnn2c2ccc(Cl)cc12,nt,?,12.6µM*,nt,i
Cc1nc(NC(=O)CCc2ccccc2)sc1C,0.0%,i,12.6µM*,1.8%,i
COc1cc(F)ccc1-c1csc(C(O)c2ccc(F)c(F)c2)n1 (configuration not stated),nt,i,-36.8%,-0.4%,i
Cc1cccc(/C(N)=N/OC(=O)c2ccc(Br)o2)c1,-0.9%,nt,4.47µM*,-36.2%,i
COc1cccc(Cn2nnc(C(=O)NCc3ccc(Cl)cc3Cl)c2N)c1,nt,i,15.6%,nt,i
CC1(C(=O)Nc2ccc(F)cc2F)CCN1C(=O)Cc1ccccc1Cl (configuration not stated),nt,i,0.0%,7.7%,i
SMILES,PTAP TSG101 blk,FUS suppressor,TDP-43 yeast inh,aSyn yeast inh,Abeta yeast res
O=C(NCCc1csc(-c2ccccc2)n1)c1c(F)cccc1Cl,-3.6%,i,12.6µM*,0.2%,i
CN(C(=O)CCc1nc(-c2ccccc2F)no1)c1ccccc1,-5.0%,i,-9.0%,-0.7%,i
NC(=O)c1ccc(-c2ccc(Br)cc2)o1,-0.8%,i,12.6µM*,-0.2%,i
CC1(OC(=O)C2CCCC2)C(=O)C=C2C=C(c3ccsc3)N(C3CCCCC3)C=C2C1=O (configuration not stated),0.2%,i,10µM*,-16.1%,i
CCCCCN(CCCCC)c1ccc(/C=C/c2ccnc3ccccc23)cc1,nt,nt,nt,-10.3%,nt
CN1CCC2(CC1)N=C(c1ccc(F)cc1)C(=S)N2C(=O)c1ccc(C(C)(C)C)cc1,-2.6%,i,20µM*,13.9%,i
Cc1ccc(OCC(=O)N/N=C\c2c(C)[nH]n(-c3ccccc3)c2=O)c([N+](=O)[O-])c1,-7.6%,?,0.0%,20µM*,?
CCC(C)NC(=O)CSc1nc2n[nH]c(C)c2c(=N)n1-c1cc(Cl)ccc1C (configuration not stated),nt,i,-4.5%,nt,i
N#Cc1c(-c2ccco2)cc(C2CC2)nc1N,-5.1%,i,-6.5%,-8.2%,i
COC(=O)c1ccc(N2C(=O)CC(N(C)Cc3ccccc3)C2=O)cc1 (configuration not stated),-0.5%,i,7.08µM*,-31.8%,i
COc1ccc2cc3cc(C(=O)NCCN4CCc5ccccc5C4)oc3nc2c1,-10.9%,i,11.2µM*,25.1µM*,i
Cc1cc2cc(C(c3nnnn3Cc3ccco3)N3CCc4ccccc43)c(=O)[nH]c2cc1C (configuration not stated),-2.6%,?,-0.2%,0.1%,i
COC(=O)c1ccc2nc(-c3cccc(Br)c3)c(Cc3ccccc3OC)n2c1,nt,i,?,-2.7%,i
Cc1cc(-n2c(C)cc(C(=O)CCl)c2C)no1,-1.2%,i,3.55µM*,-7.4%,i
CCn1cc(C(=O)N2CCN(c3cccc(C(F)(F)F)c3)CC2)c2cc(OC)c(OC)cc2c1=O,nt,?,9.7%,nt,i
CCCCCCCCN1CN2Cc3ccc(C)cc3C2CS1(=O)=O (configuration not stated),nt,i,nt,nt,nt
Cc1csc2ncnc(N3CCN(S(=O)(=O)c4cccc(C(F)(F)F)c4)CC3)c12,nt,nt,17.8µM*,11.8%,i
